# Data from the supplement of paper PMC6411743.
# ± gives the standard deviation of the averaged measurements. Of roughly 6,200 targets only a part is listed; those with the largest changes were picked by preference.
# Key:
# Test in all cases: NP40-soluble protein abundance relative to vehicle (solubility fold change) (ratio); higher = more soluble protein in presence of AMP-PNP
# D6R9V8|Q9UKY7 = target: T1, D6R9V8|Q9UKY7 (UniProt Q9UKY7)
# T1 sequence (whole entry): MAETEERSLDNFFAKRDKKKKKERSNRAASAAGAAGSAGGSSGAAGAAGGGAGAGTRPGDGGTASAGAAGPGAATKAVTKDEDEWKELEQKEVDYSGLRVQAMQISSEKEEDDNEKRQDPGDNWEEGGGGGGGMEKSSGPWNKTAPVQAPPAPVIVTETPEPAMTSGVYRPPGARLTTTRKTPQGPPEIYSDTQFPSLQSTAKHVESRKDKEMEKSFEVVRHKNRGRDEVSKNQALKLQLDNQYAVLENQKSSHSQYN
# Summary of the method: (§1)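 Jurkat crude lysate prepared with a Dounce homogeniser was treated at eight concentrations spanning 0.1 to 10 mM, 10 min at room temperature then 3 min at 37 °C. Solubilisation with 0.8% NP40 and benzonase and ultracentrifugation preceded TMT labelling of the supernatant for LC-MS/MS. Fold change against the detergent-processed vehicle was determined per replicate from vsn-normalised intensities, across three independent experiments.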
# E9PNW4|E9PR17|P13987 = target: T2, E9PNW4|E9PR17|P13987 (UniProt P13987)
# T2 sequence (whole entry): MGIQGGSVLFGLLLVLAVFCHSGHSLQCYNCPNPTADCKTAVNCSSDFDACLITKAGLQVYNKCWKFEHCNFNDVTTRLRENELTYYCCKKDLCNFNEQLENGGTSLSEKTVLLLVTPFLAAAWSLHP
# Summary of the method: as §1
# UniProt O43861|O43861-2 = target: T3, UniProt O43861|O43861-2
# T3 sequence (whole entry): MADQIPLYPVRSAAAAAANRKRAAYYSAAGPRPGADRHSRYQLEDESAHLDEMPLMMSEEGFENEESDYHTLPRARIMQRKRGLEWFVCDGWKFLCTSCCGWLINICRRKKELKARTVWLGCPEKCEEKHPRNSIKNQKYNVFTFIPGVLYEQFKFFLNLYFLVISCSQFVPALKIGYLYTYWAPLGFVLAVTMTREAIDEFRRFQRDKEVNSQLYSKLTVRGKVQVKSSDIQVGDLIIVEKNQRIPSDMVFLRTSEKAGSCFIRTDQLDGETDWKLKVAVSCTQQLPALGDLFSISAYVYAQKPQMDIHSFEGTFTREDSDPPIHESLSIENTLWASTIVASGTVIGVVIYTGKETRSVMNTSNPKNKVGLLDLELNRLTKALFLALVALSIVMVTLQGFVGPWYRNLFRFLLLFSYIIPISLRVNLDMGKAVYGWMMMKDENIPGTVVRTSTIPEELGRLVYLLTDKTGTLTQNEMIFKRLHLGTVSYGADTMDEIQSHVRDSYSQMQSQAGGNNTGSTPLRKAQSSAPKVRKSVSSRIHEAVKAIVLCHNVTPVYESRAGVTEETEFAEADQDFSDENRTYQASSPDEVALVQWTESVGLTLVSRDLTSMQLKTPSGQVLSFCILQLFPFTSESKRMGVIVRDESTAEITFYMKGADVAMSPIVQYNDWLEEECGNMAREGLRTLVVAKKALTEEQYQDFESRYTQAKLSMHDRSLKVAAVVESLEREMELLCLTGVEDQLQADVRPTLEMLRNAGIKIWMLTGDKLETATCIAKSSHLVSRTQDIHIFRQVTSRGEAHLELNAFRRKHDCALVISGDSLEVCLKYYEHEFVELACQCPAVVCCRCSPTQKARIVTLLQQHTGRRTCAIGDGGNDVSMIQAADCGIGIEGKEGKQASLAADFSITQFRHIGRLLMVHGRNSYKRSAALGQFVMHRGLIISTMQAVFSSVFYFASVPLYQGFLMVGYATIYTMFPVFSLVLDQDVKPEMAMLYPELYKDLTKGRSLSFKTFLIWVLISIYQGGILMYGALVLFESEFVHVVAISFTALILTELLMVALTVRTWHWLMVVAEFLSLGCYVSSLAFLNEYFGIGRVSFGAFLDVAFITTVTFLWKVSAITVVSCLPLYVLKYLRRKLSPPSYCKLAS
# Summary of the method: as §1
# ZW10 = target: T4, ZW10 (UniProt O43264)
# T4 sequence (whole entry): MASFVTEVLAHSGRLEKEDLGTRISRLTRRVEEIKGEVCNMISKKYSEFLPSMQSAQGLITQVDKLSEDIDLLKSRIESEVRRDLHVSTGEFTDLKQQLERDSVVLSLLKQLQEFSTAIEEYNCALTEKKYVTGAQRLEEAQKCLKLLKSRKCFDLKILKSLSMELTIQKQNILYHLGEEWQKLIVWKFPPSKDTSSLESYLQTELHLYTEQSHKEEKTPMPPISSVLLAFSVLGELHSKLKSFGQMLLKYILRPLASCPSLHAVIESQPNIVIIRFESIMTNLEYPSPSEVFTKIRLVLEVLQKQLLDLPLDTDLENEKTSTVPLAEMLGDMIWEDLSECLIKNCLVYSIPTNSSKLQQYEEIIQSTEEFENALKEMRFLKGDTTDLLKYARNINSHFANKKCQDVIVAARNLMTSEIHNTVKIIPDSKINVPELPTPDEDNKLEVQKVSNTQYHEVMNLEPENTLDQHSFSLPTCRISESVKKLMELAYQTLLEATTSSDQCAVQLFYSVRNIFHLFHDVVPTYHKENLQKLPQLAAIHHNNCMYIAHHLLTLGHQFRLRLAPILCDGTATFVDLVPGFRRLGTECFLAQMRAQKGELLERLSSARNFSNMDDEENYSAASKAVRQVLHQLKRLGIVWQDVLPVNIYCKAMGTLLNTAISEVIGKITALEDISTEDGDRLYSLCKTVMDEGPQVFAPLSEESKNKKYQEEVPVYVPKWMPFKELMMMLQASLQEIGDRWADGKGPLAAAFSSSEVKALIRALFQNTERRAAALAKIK
# Summary of the method: as §1
structure (smiles),measurement,setting,value
Nc1ncnc2c1ncn2[C@@H]1O[C@H](COP(=O)(O)OP(=O)(O)NP(=O)(O)O)[C@@H](O)[C@H]1O [adenylyl imidodiphosphate],NP40-soluble protein abundance,D6R9V8|Q9UKY7; concentration: 1mM,1.03 ± 0.021
same,NP40-soluble protein abundance,D6R9V8|Q9UKY7; concentration: 2mM,1.09 ± 0.089
same,NP40-soluble protein abundance,D6R9V8|Q9UKY7; concentration: 4mM,1.03 ± 0.034
same,NP40-soluble protein abundance,D6R9V8|Q9UKY7; concentration: 6mM,1.04 ± 0.034
same,NP40-soluble protein abundance,D6R9V8|Q9UKY7; concentration: 8mM,0.993 ± 0.028
same,NP40-soluble protein abundance,D6R9V8|Q9UKY7; concentration: 10mM,1.05 ± 0.07
same,NP40-soluble protein abundance,E9PNW4|E9PR17|P13987; concentration: 1mM,1.05 ± 0.053
same,NP40-soluble protein abundance,E9PNW4|E9PR17|P13987; concentration: 2mM,1.11 ± 0.13
same,NP40-soluble protein abundance,E9PNW4|E9PR17|P13987; concentration: 4mM,1.03 ± 0.049
same,NP40-soluble protein abundance,E9PNW4|E9PR17|P13987; concentration: 6mM,1.07 ± 0.051
same,NP40-soluble protein abundance,E9PNW4|E9PR17|P13987; concentration: 8mM,1.1 ± 0.015
same,NP40-soluble protein abundance,E9PNW4|E9PR17|P13987; concentration: 10mM,1.06 ± 0.03
same,NP40-soluble protein abundance,UniProt O43861|O43861-2; concentration: 1mM,1.01 ± 0.022
same,NP40-soluble protein abundance,UniProt O43861|O43861-2; concentration: 2mM,1 ± 0.012
same,NP40-soluble protein abundance,UniProt O43861|O43861-2; concentration: 4mM,1.01 ± 0.025
same,NP40-soluble protein abundance,UniProt O43861|O43861-2; concentration: 6mM,0.986 ± 0.013
same,NP40-soluble protein abundance,UniProt O43861|O43861-2; concentration: 8mM,1 ± 0.041
same,NP40-soluble protein abundance,UniProt O43861|O43861-2; concentration: 10mM,1.024 ± 0.0049
same,NP40-soluble protein abundance,ZW10; concentration: 1mM,0.994 ± 0.031
same,NP40-soluble protein abundance,ZW10; concentration: 2mM,0.974 ± 0.043
same,NP40-soluble protein abundance,ZW10; concentration: 4mM,0.977 ± 0.047
same,NP40-soluble protein abundance,ZW10; concentration: 6mM,0.936 ± 0.064
same,NP40-soluble protein abundance,ZW10; concentration: 8mM,0.919 ± 0.081
same,NP40-soluble protein abundance,ZW10; concentration: 10mM,0.941 ± 0.07
